Assay outcomes from PubChem BioAssay.
A selection: hits, their analogues and other compounds. The true share with any hit is near 1.5%.
FBPA coupling cs – qHTS Assay for Inhibitors of Fructose-1,6-bisphosphate Aldolase from Giardia Lamblia: Coupling assay counterscreen; coupling enzyme system counterscreen, AmpLite Red fluorescence; activity change, negative = inhibition, % at 58.2 µM, hits read low; 290,000 tested, 0.67% active; in the data active = activity change below about -30%
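Compounds tested against the coupling enzymes alone at 57.5 uM final; readout was AmpLite Red fluorescence (525/598 nm) after 20 min at RT.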
mIDH1 inhibitor – qHTS for Inhibitors of mutant isocitrate dehydrogenase 1 (IDH1): qHTS; Isocitrate dehydrogenase [NADP] cytoplasmic (Homo sapiens), O75874; IDH1-R132H enzyme, NADPH consumption, diaphorase/resazurin fluorescence; Potency, µM (highest dose often 76.6 µM), for the others: top-dose activity change, negative = inhibition, actives largely listed as inhibitors; 390,000 tested, 0.093% active; AID 602179, 2012; note: potency is the fitted concentration of half-maximal effect; nearly all actives have a fitted effect of over 65% in size
Target sequence (O75874 whole entry R132H, stated change not applied): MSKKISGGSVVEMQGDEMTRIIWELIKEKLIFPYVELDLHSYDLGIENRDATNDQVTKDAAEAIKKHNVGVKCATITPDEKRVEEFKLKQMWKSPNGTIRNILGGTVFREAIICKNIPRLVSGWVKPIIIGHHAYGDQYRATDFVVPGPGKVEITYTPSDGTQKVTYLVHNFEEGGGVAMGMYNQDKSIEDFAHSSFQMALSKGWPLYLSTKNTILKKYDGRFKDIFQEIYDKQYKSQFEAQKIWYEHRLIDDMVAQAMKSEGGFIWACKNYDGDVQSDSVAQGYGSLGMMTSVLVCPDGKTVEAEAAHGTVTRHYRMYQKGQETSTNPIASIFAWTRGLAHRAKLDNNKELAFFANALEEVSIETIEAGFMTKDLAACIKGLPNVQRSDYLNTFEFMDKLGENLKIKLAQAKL
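IDH1-R132H (0.5 ug/mL) preincubated 30 min with compound, then NADPH (0.016 mM) and alpha-KG (2 mM) added; 80 min at RT, pH 7.5. Remaining NADPH coupled via diaphorase/resazurin to fluorescence (540/590 nm); concentration-response curves normalized to no-enzyme control.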
Eya2 inh – qHTS Assay for Inhibitors of the Phosphatase Activity of Eya2. Protein phosphatase EYA2 (Homo sapiens), O00167. Potency, µM (titrated, usually from 76.9 µM), for inactives: top-dose activity, negative = inhibition, usual class: inhibitors. recombinant Eya2, OMFP fluorescence dephosphorylation (OMFP is methylfluorescein phosphate). AID 488837, 2010. 330,000 tested, 0.006% active; note: potency is the fitted concentration of half-maximal effect
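Eya2 (0.2 uM) preincubated 10 min at ambient with compound, then OMFP substrate added at 50 uM; 10 min reaction in 50 mM HEPES pH 7.5, 50 mM NaCl, 5 uM MgCl2, 0.05% BSA, 1 mM DTT. Fluorescence read at Ex 485/Em 525 nm.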
TrxR1 inh – qHTS Assay for Inhibitors of Mammalian Selenoprotein Thioredoxin Reductase 1 (TrxR1): qHTS | Thioredoxin reductase 1, cytoplasmic (Rattus norvegicus), O89049 | recombinant rTrxR1, NADPH fluorescence consumption, selenite substrate | 390,000 tested, 1% active | Potency, µM (series often up to 114 µM), for the others: top-dose activity change, negative = inhibition, hits mostly inhibitors; note: potency is the fitted concentration of half-maximal effect; nearly all actives have a fitted effect of over 65% in size
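Rat TrxR1 (90 nM in the dispensed reagent) was pre-reduced with 400 uM NADPH for 5 min at room temperature, then incubated with compound for 15 min. After 400 uM selenite was added, NADPH fluorescence (Ex 340/Em 450 nm) was followed for 8 min.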
TrxR1 substrate – qHTS Assay for Substrates of Mammalian Selenoprotein Thioredoxin Reductase 1 (TrxR1): qHTS | Potency, µM (series often up to 114 µM), for the others: at the highest dose activity change, negative = substrate turnover | Thioredoxin reductase 1, cytoplasmic (Rattus norvegicus), O89049 | 390,000 tested, 0.01% active | purified TrxR1 substrate turnover, NADPH consumption readout | AID 588456, 2011; note: potency is the fitted concentration of half-maximal effect; nearly all actives have a fitted effect of over 50% in size
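Rat TrxR1, dispensed at 90 nM, was prereduced with 400 uM NADPH (final) for 5 min at ~22 deg C, then incubated with compound 15 min before 400 uM selenite. A first-read NADPH fluorescence drop versus no-compound background flagged substrates.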
* marks the source's active call; other numbers are inactive results; ? = inconclusive; . = no result given; [ ] = dose if it differs, or a comment. Unless noted, calls come from the whole dose curve; as a rule, active = well fitted curve in the direction sought with a large enough effect; inconclusive = small, poorly fitted or top-dose-only effect, or another doubt; inactive = no such curve, though single readings can be large; an effect the other way counts as inactive or inconclusive. % is set by controls: 0 for no effect and ±100 for the full control effect.

SMILES	FBPA coupling cs	mIDH1 inhibitor	Eya2 inh	TrxR1 inh	TrxR1 substrate
CCOC(=O)CN1C(=O)C(=O)c2cccc(C)c21	-48*	-17%	1%	19%	0%
Cc1c(Cl)cccc1NS(=O)(=O)c1ccccc1	.	7%	.	45%[57.1 µM]	26%[57.1 µM]
OC[C@H]1NC[C@@H](O)[C@@H](O)[C@@H]1O	-3	.	.	.	.
CC(=O)Nc1ccc(Sc2ccc([N+](=O)[O-])o2)cc1	.	15%	.	4.5µM*	-1%
C[n+]1ccc(/C=N/Nc2nc(Cl)c(C#N)c(Cl)c2Cl)cc1	-1	2%	-3%	3.5µM*	-18%
O=C(Nc1ccccc1Sc1ccccc1)c1cnn2c1NC(=C1CC1)C=C2C(F)F	.	.	.	16%	-3%
Cc1ccc2nc(/C(C#N)=C\c3ccc([N+](=O)[O-])o3)[nH]c2c1	.	8%	1%	?	5%[57.1 µM]
Oc1cccc(C2c3[nH]c4ccccc4c3CCN2Cc2ccc3c(c2)CCO3)c1 (centres undefined)	-4	-4%	-6%	13%[57.1 µM]	7%[57.1 µM]
COC(=O)C1=C(C)N(CCc2ccccc2)C(=O)/C1=C\c1ccco1	0	5%	-5%	?	-7%
O=C(NCCc1ccccc1)c1cccc(Br)n1	-1	.	.	.	.
Nc1ccc(/C=C/c2ccc3ncccc3c2)cc1	-2	5%	14%	10%[2.29 µM]	4%[2.29 µM]
CCOc1cc(N2CCOCC2)c(OCC)cc1NC(=O)CSc1cccc[n+]1[O-]	-33*	7%	0%	-8%	-5%
COc1ccc(C2c3c(oc4ccccc4c3=O)C(=O)N2CCCN2CCOCC2)cc1 (centres undefined)	.	-5%	.	35µM*	3%
CCOC(=O)C1CCN(c2nc(N)c3c(N)nc(SCC(=O)O)cc3c2C#N)CC1	-32*	-9%	9%	-32%	26%
Cn1c(C(=O)c2ccccc2[N+](=O)[O-])nc2ccccc21	-30*	8%	5%	0%	-8%
O=C(N/N=C/C(Cl)=C/c1ccc([N+](=O)[O-])cc1)C(=O)Nc1cccc(C(=O)O)c1	-1	0%	-6%	79µM*	-17%
Cc1ccc(N(CC(=O)N/N=C/c2cccc(Br)c2)S(C)(=O)=O)cc1	-31*	33%	-5%	-6%	-7%
NC(=O)C1CCN(C2=C(NS(=O)(=O)c3ccc(Br)cc3)C(=O)c3ccccc3C2=O)CC1	-32*	0%	-7%	6%	4%
Cc1ccc(-c2nc3cnccn3c2Nc2ccccc2)o1	0	-8%	-9%	40µM*	13%
COc1cc2nc(N3CCCCC3)nc(NC3CCN(C)CC3)c2cc1OC	.	.	.	?	97%
COc1ccccc1NS(=O)(=O)c1cccc(C(=O)N/N=C/c2ccc3c(c2)OCCO3)c1	3	2%	0%	18%	21%
CCc1ccc(/C=C/C(=O)C2C(=O)c3ccccc3C2=O)cc1	-11	2%	10%	-21%	-20%
N#CC(C#N)=Cc1cc2ccccc2nc1N1CCCCC1	-23	-6%	1%	18µM*	1%
COc1cccc(-c2coc3ccc(Br)cc3c2=O)c1	0	.	.	.	.
N=C1C=CC=C2C1=NC1(CCCCC1)N2O	-48*	5%	5%	?	5%
